Bioassay records (PubChem)
Compounds with a hit are over-represented: about 1.7% of the library has one in this group of screens.
EBNA-1 inhibitor – EBNA-1 DNA-binding inhibitors, primary screen, biochemical, fluorescence polarization | inhibition, % at 14.8 µM | AID 1950, 2009 | actives 0.34% (n = 300,000); in the data active = inhibition above about 28%
LYPLA1 counter – LYPLA1 inhibitors, primary screen, counter-screen for PME1 inhibitor project, biochemical, fluorescence polarization, FP-Rh probe ABPP; inhibition, % at 5.9 µM; Acyl-protein thioesterase 1 (Homo sapiens), O75608; actives 0.16% (n = 320,000); AID 2174, 2009; recombinant LYPLA1;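 active = inhibition above the mean of all tested compounds plus 3 SD, set per campaign, cut at about 14% in these data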;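 note: inhibitors block serine hydrolase probe labeling of LYPLA1 so polarization falls; 0% = enzyme with DMSO and 100% = wells lacking LYPLA1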
Target sequence (O75608 whole entry, looked up): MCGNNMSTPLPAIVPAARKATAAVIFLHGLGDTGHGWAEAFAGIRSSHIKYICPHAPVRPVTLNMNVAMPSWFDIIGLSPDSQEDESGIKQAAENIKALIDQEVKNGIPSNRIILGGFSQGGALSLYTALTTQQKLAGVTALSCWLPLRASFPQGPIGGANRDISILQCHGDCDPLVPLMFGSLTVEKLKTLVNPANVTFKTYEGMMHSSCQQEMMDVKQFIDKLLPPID
PAD4 inh – human PAD4 inhibitors, primary screen, biochemical, fluorescence polarization, 1536-well format. inhibition, % at 6.36 µM. actives 0.41% (n = 330,000). Protein-arginine deiminase type-4 (Homo sapiens), Q9UM07. AID 485272, 2010. recombinant PAD4, RCA probe fluorescence polarization;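 active = percent inhibition above a cutoff equal to the mean of all tested compounds plus 3 SD, cut at about 15% in these data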;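 note: 0% = PAD4 with RCA probe and DMSO and 100% = probe without PAD4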
LYPLA2 inh – LYPLA2 inhibitors, primary screen, counter-screen for PME1 inhibitor project, biochemical, fluorescence polarization, FP-Rh probe ABPP; Acyl-protein thioesterase 2 (Homo sapiens), O95372; inhibition, % at 5.9 µM; recombinant LYPLA2; AID 2177, 2009; actives 0.38% (n = 320,000);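 active = inhibition above the screen-wide mean plus 3 SD, limit set per campaign, cut at about 26% in these data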;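 note: 0% = LYPLA2 with DMSO and 100% = wells lacking LYPLA2 enzyme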
GSTO1 inh – inhibitors of recombinant GSTO1, primary screen, counter-screen for RBBP9 inhibitor project, biochemical, fluorescence polarization | activity-based probe fluorescence polarization | inhibition, % at 5.96 µM | actives 1.1% (n = 300,000) | AID 1974, 2009;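 active = inhibition above the campaign mean inhibition plus 3 SD, cut at about 35% in these data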;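 note: 0% = GSTO1-1 with DMSO and 100% = wells lacking GSTO1-1 enzyme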
ZTA DNA inh – blocks Epstein-Barr virus ZTA, an EBNA-1 counter-screen. P03206. ZTA-DNA binding, fluorescence polarization. inhibition, % at 11 µM. actives 0.15% (n = 320,000); in the data active = inhibition above about 33%
PAD4 FP conf – human PAD4 inhibitors, confirmation, biochemical, fluorescence polarization. actives 28% (n = 1,200). inhibition, % at 6.36 µM. recombinant PAD4, RCA probe fluorescence polarization. AID 488796, 2010. shares compounds with PAD4 inh;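 active = mean inhibition across replicates above the hit cutoff set by the earlier primary screen, cut at about 15% in these data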;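 note: inhibitors block active-site labeling by the probe so polarization falls; 0% = PAD4 with probe and DMSO and 100% = probe without PAD4 enzyme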
* marks the source's active call; other numbers are inactive results; x = no result given.

SMILES	EBNA-1 inhibitor	LYPLA1 counter	PAD4 inh	LYPLA2 inh	GSTO1 inh	ZTA DNA inh	PAD4 FP conf
CC(=O)Nc1sc(NC(=O)c2ccccc2)nc1-c1cccs1	19	0	-3	-5	-2	17	x
Cc1ccnc(NC(=O)c2cc3cc(F)ccc3s2)c1	-15	-4	17*	-6	-8	-11	25*
CCOc1cc(/C=C2\SC(N)=NC2=O)ccc1O	-8	-4	-1	-13	11	-9	x
COC/C=C/C1=CC2=CC(=O)C(C)(OC(=O)c3cnc4ccccc4n3)C(=O)C2=CN1CCCCO (stereo not drawn)	1	-2	-2	3	31	-22	x
O=c1c2cc(F)ccc2sn1-c1ccccc1	x	2	41*	2	x	-14	36*
CCCCOc1ccc(C(=O)NCC(=O)NCC2CCCO2)cc1 (stereo not drawn)	3	1	-2	3	3	5	x
CCSc1ccc(-c2nn(-c3ccccc3)cc2/C=C(/C#N)C(=O)NCCCOC)cc1	-9	2	18*	4	-5	5	32*
COc1cc(-c2nc(C(=O)NC3CCCCC3)cc3c2[nH]c2ccccc23)cc(OC)c1OC	0	-15	16*	-26	-18	-3	16*
COc1ccccc1NC(=O)CCCN1C(=O)C2CC=CCC2C1=O (stereo not drawn)	6	0	3	4	4	2	x
O=C(COC(=O)c1ccccn1)NCc1cccs1	-2	-3	1	-2	4	10	x
Cc1ccc2c(c1)sc(C)[n+]2CCCS(=O)(=O)[O-]	-9	-1	18*	-11	-10	-5	11
COc1cccc(NC(=O)Cn2c(CCC(=O)O)ccc2-c2ccc(C)cc2)c1	4	5	-4	12	-4	11	x
COC(=O)c1[nH]c(=O)c2ccccc2c1O	6	2	31*	4	30	-12	-14
CN(CCCC1CCCC1)C(=O)c1cc(COc2c(F)cccc2F)on1	-7	4	-5	13	2	5	x
CNC(=O)c1c(C)[nH]c(=S)c(C#N)c1-c1ccco1	4	3	26*	0	8	7	3
COc1ccc(NC(=O)CSCC(=O)Nc2nnc(C)s2)cc1	-17	4	-3	5	10	-7	x
Cc1cccc(NC(=S)NCc2ccc3c(c2)cc(C)n3C)c1C	-9	0	19*	2	2	-10	-4
Cc1onc(-c2c(F)cccc2Cl)c1C(=O)OCC(=O)c1c(N)n(C)c(=O)n(C)c1=O	2	2	0	5	-2	-10	x
CCSc1c([N+](=O)[O-])c(=O)n(-c2ccccc2)c2ccccc12	-3	1	23*	1	-8	-3	21*
Cc1ccc(OCC(=O)NNC(=O)c2ccc3c(=O)n4c(nc3c2)CCC4)cc1	-6	-1	-7	0	-13	-3	x
O=[N+]([O-])c1c(Nc2ccccn2)cc(Cl)c2nonc12	2	-1	49*	5	-47	3	-114
Cc1nnc(N/N=C/c2c(Cl)cccc2Cl)n1N	-2	-3	33*	0	8	-19	7
CC1(C)c2ccccc2N2CCC(=O)NC21/C=C/c1ccco1 (stereo not drawn)	-4	-3	17*	-9	4	-8	-3
Cc1sc(NC(=O)c2ccccc2)c(C(c2ccc(Cl)cc2)N2CCN(CCO)CC2)c1C (stereo not drawn)	3	2	17*	9	4	1	-1
Cc1ccc(N(C(=O)c2csnn2)C(C(=O)NC2CCCC2)c2ccccn2)cc1 (stereo not drawn)	-12	-3	-6	-2	2	-10	x
COc1ccc(/C=C(\C#N)C(=O)NCCc2ccccc2)cc1OCc1ccccc1	-5	-4	-2	-2	0	-15	x
Oc1ccc(-c2csc(Nc3ccccn3)n2)cc1O	3	-8	-4	-13	11	18	x
CC(C)c1ccc(/C=N/n2nnnc2Nc2ccccc2)cc1	2	10	15*	17	2	-2	6
